# Bioassay records from PubChem BioAssay.
# Most compounds without a hit are left out; they make up all but 1.6% or so of the library.
# KCNQ2 enhance: potentiators of rat KCNQ2 potassium channel. AID 2239. O88943. CHO-K1 KCNQ2, FluxOR thallium flux fluorescence; stronger effect = higher value. actives 0.54% (n = 310,000). B-score at 10 µM;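 active = fluorescence ratio B-score at least 3 SD of library B-scores, with initial fluorescence B-score within 3 of them, cut at about 5.3 in these data; same plate scores as AID 2156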;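 note: B-score of peak minus minimum over baseline fluorescence ratio after K+ and Tl+ stimulus; positive B-score means potentiation of KCNQ2 with more thallium influx and brighter signal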
# Target sequence (O88943 whole entry, looked up): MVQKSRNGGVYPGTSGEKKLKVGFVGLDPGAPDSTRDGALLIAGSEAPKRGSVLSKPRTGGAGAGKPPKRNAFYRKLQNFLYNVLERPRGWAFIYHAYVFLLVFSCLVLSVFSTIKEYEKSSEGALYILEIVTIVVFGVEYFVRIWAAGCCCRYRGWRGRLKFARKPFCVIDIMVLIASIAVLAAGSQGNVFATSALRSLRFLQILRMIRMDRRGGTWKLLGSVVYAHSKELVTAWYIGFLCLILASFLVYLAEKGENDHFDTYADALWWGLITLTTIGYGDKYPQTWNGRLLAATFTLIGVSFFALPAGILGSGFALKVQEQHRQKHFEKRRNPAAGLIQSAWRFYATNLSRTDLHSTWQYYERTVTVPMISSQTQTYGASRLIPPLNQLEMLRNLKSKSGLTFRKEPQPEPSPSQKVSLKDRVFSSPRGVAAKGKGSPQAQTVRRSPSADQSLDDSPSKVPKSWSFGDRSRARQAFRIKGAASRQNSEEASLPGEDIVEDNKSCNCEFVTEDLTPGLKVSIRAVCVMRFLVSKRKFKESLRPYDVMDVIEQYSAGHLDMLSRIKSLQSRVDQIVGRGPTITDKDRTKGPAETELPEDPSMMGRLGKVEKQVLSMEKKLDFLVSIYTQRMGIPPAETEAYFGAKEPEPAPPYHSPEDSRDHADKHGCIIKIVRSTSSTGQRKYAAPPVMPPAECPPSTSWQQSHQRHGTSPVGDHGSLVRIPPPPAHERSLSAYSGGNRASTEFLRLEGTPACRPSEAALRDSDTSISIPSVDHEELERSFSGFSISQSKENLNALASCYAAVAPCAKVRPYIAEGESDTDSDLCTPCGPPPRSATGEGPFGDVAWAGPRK
# KCNQ2 inh: inhibitors of rat KCNQ2 potassium channel; CHO-K1 KCNQ2, FluxOR thallium flux, 20 min; stronger effect = lower value; actives 1.1% (n = 310,000); B-score at 10 µM; O88943;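 active = fluorescence ratio B-score at most minus 3 library SDs, with starting brightness B-score within 2 library SDs, cut at about -5.5 in these data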
# Hits are given with their value; i = inactive; nt = no result shown.
SMILES,KCNQ2 enhance,KCNQ2 inh
CCOC(=O)c1c(NC(=O)OC)sc2c1CCC2,i,i
CCOC(=O)N1CCN(C(=O)c2ccc3c(SCC(=O)O)c4c(nc3c2)CCC4)CC1,i,i
CCOC(=O)c1c(NC(=S)NC)sc2c1CC(C)(C)SC2,11,i
CCc1sc(NC(=O)c2cc3ccccc3oc2=O)nc1-c1cccs1,i,i
Clc1ccc(CNCc2cccs2)c(Cl)c1,nt,i
CN(C)C(CNC(=O)c1ccc(C(=O)c2ccccc2)cc1)c1ccccc1 (centres undefined),nt,i
Cc1cc(C(C)(C)C)oc1C(=O)N(CC(=O)NC1CCCC1)c1c(C)cccc1C,i,-7
COc1ccc(Nc2nc(N3CCCCC3)c3ccccc3n2)cc1,nt,i
Cc1ccccc1OCC(O)CNC1CCC(NCC(O)COc2ccccc2C)CC1 (centres undefined),i,-7.7
COc1cc(C(=O)NCCOc2cccc(C)c2)c(Br)c(OC)c1OC,nt,i
COc1c(Br)cc(Br)cc1C(=O)Nc1ccccc1N1CCCC1,nt,i
O=C(COc1ccc2c(c1)oc(=O)c1ccccc12)NC(Cc1ccc(Cl)cc1)C(=O)O (centres undefined),i,i
Cc1[nH]n(-c2ccc(Cl)cc2)c(=O)c1/C=N/c1nnc(-c2ccccc2)s1,20,i
COc1ccc2oc(C(=O)OCC(=O)Nc3ccc(NC(C)=O)cc3)c(C)c2c1,nt,i
Cc1nc(-c2ccc(S(=O)(=O)NCc3ccccn3)s2)cs1,i,i
CCCCCCn1c(C)nc2c(c1=O)c1nc3ccccc3nc1n2/N=C/c1ccco1,nt,i
COc1cc(N/N=C(\C)c2ccc(N)cc2)nc(-c2ccccc2)n1,i,-6.8
COc1c(CC=C(C)C)cc(C2CC(=O)c3c(O)cc(O)cc3O2)cc1CC=C(C)C (centres undefined),i,-5.6
CCN(CC)C(=O)Cn1c(=O)oc2ccccc21,nt,i
Cc1ccc(CNC(=O)CSc2c3c(nc4cc(Cl)ccc24)CCCC3)o1,nt,i
CC(C)(C)C(=O)OCc1nc(-c2ccc(C(F)(F)F)cc2)cs1,i,-5.59
CCN(Cc1ccc(OC)c(COC)c1)CC1CCCN(CCc2cccc(OC)c2)C1 (centres undefined),i,i
COc1ccc(CCN(Cc2nc(-c3ccccc3)no2)Cc2nc(-c3ccccc3)no2)cc1OC,i,-6.2
COc1ccc(-c2cc(C(F)(F)F)nc(N3CCN(c4ccc(F)cc4)CC3)n2)cc1OC,i,i
Oc1c(Br)cc(/C=N/Nc2ccc(Cl)nn2)cc1Br,i,i
SMILES,KCNQ2 enhance,KCNQ2 inh
Cc1sc2nc(-c3ccccn3)[nH]c(=O)c2c1-c1ccccc1,13,i
O=C(NCc1cccnc1)Nc1cccc(C(F)(F)F)c1,i,i
CC1=CC(C)(C)N2C(=O)C3(NCCc4c3[nH]c3ccccc43)c3cc(C)cc1c32 (centres undefined),nt,i
O=C(NC(=S)NC1CCCC1)c1ccccc1Br,i,i
CCc1cccc(NC(=O)Cc2ccc(OC)c(OC)c2)c1,i,i
CCOC(=O)C(C(C)C)C(N)Cc1ccc(F)cc1 (centres undefined),i,i
CC(NC(=O)c1ccc2c(c1)OCO2)C(c1cccs1)N1CCN(c2ccccc2)CC1 (centres undefined),nt,i
COC(=O)c1sc(NC(=S)NC(=O)c2ccc(F)cc2)nc1C,i,i
COc1cc(NC(=O)c2cc(CC(C)C)on2)c(OC)cc1Cl,i,-7.8
CCC1(c2ccc(Cl)cc2)NC(=S)N(c2ccccc2)N1 (centres undefined),11.1,i
COc1ccccc1N1CCN(C(=O)c2ccc(C(C)(C)C)cc2)CC1,nt,i
CC1=C(C(=O)Nc2ccccc2F)C(c2ccsc2)C2=C(CC(c3ccccc3)CC2=O)N1 (centres undefined),i,-6.1
Cc1ccc(/C=C/C(=O)c2ccccc(=O)c2O)c(C)c1,5.9,i
Cc1occc1C(=O)Nc1ccc2c(c1)OCCO2,i,i
N#Cc1ccc(CN(c2ccncc2)S(=O)(=O)c2ccccc2)cc1,nt,i
COc1ccc(C(=O)[C@@H]2CC[C@](C)(C(=O)O)C2(C)C)cc1,nt,i
COc1ccccc1NC1CCCCC1NS(=O)(=O)c1ccccc1 (centres undefined),i,i
COc1cc(CNC(=O)c2cccc(COc3ccc(Cl)cc3)c2)cc(OC)c1,i,-5.9
COc1ccc(S(=O)(=O)CCC(=O)Nc2cccc(OC)c2)cc1,i,i
CCC(CC)c1nnc(NC(=O)CCNC(=O)c2ccccc2Cl)s1,nt,i
COCCn1cc(C(=O)N2CCCC(C)C2)c2c3ccccc3n(C)c2c1=O (centres undefined),i,-6.6
CCOC(=O)c1cnc2ccc(C)cc2c1Sc1ccc(F)cc1,i,-5.5
O=C(Nc1ccccc1)N1CCCC(c2nc(-c3cccs3)no2)C1 (centres undefined),i,i
C=CCNC(=S)NNC(=O)c1ccc([N+](=O)[O-])cc1,nt,i
O=C(O)c1cc(N/N=C/c2cccc3ccccc23)ccc1Cl,i,i
SMILES,KCNQ2 enhance,KCNQ2 inh
CCN1/C(=N\N)c2cccc3cccc1c23,nt,i
CC(C)CN(C(=O)COC(=O)Cc1n[nH]c(=O)c2ccccc12)C1CCS(=O)(=O)C1 (centres undefined),nt,i
COc1ccc(-c2noc(-c3ccccc3-c3ccccc3)n2)cc1,i,-6.6
CC1(C)C2CCC1(C)C(OC(=O)CC(=O)O)C2 (centres undefined),i,-8.2
NC(=O)c1ccc(SCC(=O)OCC(=O)N2CCCC2=O)c([N+](=O)[O-])c1,i,i
O=C(CCC(=O)N1CCN(S(=O)(=O)c2ccc(Cl)cc2)CC1)NC1CCCc2ccccc21 (centres undefined),i,-7.1
Cc1c(Cc2ccccc2)c(=O)oc2c(C)c(OC(C)C(=O)N[C@@H](Cc3ccccc3)C(=O)O)ccc12 (some centres undefined),i,-7.7
Cc1ccccc1C(=O)NNC(=S)NC(=O)c1ccccc1,5.3,i
Cc1ccc(OC(=O)C(C)c2cccc(C(=O)c3ccccc3)c2)cc1 (centres undefined),nt,i
COc1cc(C(=O)OCC(=O)c2c[nH]c3ccccc23)ccc1OCC(=O)N1CCOCC1,nt,i
COc1cc(C2=NOC(C(=O)N3CCCCCC3)C2)cc(OC)c1OC (centres undefined),i,-6.61
COc1ccccc1C(=O)NC(=O)Cn1nc(C)c([N+](=O)[O-])c1C,nt,i
Cc1nc(CSc2ccc(Cl)cc2)cc(NCc2ccccc2)n1,i,-5.69
COC(=O)c1ccc(OC)c(CSc2nnc(COc3ccc(OC)cc3)o2)c1,nt,i
CCOc1ccccc1NC(=O)c1cccc2ccccc12,i,-5.55
Cc1cc(C)c(-c2cc(NC(=O)COC(=O)c3ccc(CO)cc3)n(-c3ccccc3)n2)cc1C,nt,i
CCOC(=O)N1CCN(Cc2cc(Cl)c3cccnc3c2O)CC1,15,i
